ARNT TACC3 PPI – ARNT/TACC3 interaction disruption; AID 623870; hit rate 0.66% among 390,000; inhibition, % at 9.99 µM; Q9Y6A5; AlphaScreen His-ARNT PAS-B/GST-TACC3 binding, luminescence; TACC3 fragment carries E629A point mutation;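 active means mean inhibition of replicates at least 50% and at least half of replicates each reaching 50%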;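 further: 0% = complete ARNT plus TACC3 wells and 100% = ARNT alone without TACC3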
Casp6 inh – blocks human caspase-6 cleavage activity | P55212 | purified caspase-6, Z-VEID-R110 cleavage fluorescence | inhibition, % at 12.5 µM | hit rate 0.53% among 350,000;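 active means mean inhibition across replicates at least about 35%, with every replicate also reaching that limit, limit read from the data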;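 further: 0% = median of neutral control wells and 100% = no fluorescence left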
NSD2 inh – NSD2 (human) methyltransferase inhibition; NSD2 peptide methylation, AlphaScreen, 120 min; O96028; hit rate 0.54% among 310,000; inhibition, % at 12.5 µM; AID 743445; in the data active means inhibition above about 50%
Target sequence (O96028 whole entry, looked up): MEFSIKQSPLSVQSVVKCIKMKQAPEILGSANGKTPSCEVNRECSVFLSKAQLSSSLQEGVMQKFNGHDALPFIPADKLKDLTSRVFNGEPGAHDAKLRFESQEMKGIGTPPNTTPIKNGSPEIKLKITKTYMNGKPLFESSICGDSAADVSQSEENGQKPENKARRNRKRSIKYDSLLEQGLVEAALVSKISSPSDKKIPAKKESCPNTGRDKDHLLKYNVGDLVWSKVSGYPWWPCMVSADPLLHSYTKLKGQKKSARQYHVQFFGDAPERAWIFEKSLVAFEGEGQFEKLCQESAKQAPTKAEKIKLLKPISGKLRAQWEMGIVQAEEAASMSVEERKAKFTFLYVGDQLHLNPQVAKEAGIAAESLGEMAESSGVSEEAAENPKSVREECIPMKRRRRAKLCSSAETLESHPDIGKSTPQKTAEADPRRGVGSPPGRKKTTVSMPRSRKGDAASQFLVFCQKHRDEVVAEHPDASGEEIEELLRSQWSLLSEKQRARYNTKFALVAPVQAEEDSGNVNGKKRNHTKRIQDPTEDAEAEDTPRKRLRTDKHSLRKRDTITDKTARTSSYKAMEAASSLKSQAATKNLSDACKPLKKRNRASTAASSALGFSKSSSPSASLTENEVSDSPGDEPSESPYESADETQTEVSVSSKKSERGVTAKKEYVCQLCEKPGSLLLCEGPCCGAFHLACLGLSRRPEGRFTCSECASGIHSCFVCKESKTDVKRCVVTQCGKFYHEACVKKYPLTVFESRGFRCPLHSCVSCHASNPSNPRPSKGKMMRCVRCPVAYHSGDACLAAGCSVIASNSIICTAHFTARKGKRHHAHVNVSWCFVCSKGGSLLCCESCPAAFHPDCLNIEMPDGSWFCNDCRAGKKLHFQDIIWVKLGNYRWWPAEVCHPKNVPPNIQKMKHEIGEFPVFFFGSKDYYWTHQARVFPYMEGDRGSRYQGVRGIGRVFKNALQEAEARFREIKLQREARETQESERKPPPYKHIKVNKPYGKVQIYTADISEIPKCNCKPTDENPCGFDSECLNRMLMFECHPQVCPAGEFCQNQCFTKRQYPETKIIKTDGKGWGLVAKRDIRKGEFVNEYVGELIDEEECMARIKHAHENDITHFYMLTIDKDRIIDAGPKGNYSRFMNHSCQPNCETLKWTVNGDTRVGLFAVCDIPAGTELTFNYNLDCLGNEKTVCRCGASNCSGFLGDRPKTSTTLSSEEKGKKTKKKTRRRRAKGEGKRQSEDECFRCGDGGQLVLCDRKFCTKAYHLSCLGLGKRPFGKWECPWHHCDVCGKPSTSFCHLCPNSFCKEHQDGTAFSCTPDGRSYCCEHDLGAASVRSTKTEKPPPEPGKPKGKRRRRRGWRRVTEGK
SIRT5 inh – inhibitors of human sirtuin-5 desuccinylase; Q9NXA8; Purified SirT5, succinyl-peptide AMC, trypsin-coupled fluorescence; inhibition, % at 15 µM; hit rate 1.1% among 330,000; AID 652115; in the data active means inhibition above about 15%
PfHsp90 set2 – growth inhibition of yeast expressing Plasmodium Hsp90 | inhibition, % at 9.4 µM | S. cerevisiae expressing PfHsp90, BacTiter-Glo ATP, 48 h; yeast lacking PDR1 and PDR3 efflux regulators | AID 504621 | hit rate 0.32% among 310,000;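 active means every replicate shows inhibition above about 80%, whatever the replicate mean, limit read from the data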;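 further: 0% = DMSO neutral controls and 100% = 20 µM radicicol positive controls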
An asterisk follows results filed as active; x = no result shown; + = active, no number. Most compounds without a hit are left out; they make up all but 2.1% or so of the library.

SMILES	ARNT TACC3 PPI	Casp6 inh	NSD2 inh	SIRT5 inh	PfHsp90 set2
N#C/C(=C\Nc1ccccc1SC(F)(F)F)c1nc(-c2ccc(F)cc2)cs1	-8	1	-2	19*	13
C[C@H](CO)N1C[C@H](C)[C@@H](CN(C)Cc2ccccc2)Oc2cc(C3=CCCC3)ccc2S1(=O)=O	-13	0	x	17*	x
COc1ccc(S(=O)(=O)Nc2ccc3c(c2)C(=O)N([C@@H](C)CO)C[C@@H](C)[C@@H](CN(C)C(=O)Nc2ccccc2)O3)cc1	2	-1	x	1	x
O=C(O)COc1ccccc1/C=C1\SC(=S)N(/N=C/c2ccccc2O)C1=O	70*	x	9	x	-13
COc1ccc2c3c(n(C)c2c1)[C@@H](CO)N(C(=O)NC(C)C)CC31CN(CC2CCOCC2)C1	x	1	x	-2	x
C[C@@H]1CN([C@H](C)CO)C(=O)c2cc(NS(=O)(=O)c3cn(C)cn3)ccc2O[C@@H]1CN(C)C(=O)Nc1ccc2c(c1)OCO2	5	0	x	6	x
Cn1c(CSCc2ccc(F)cc2)nnc1SCC(=O)Nc1nccs1	4	x	-3	x	20
CSc1ccc(/C=C(\C(=O)O)c2ccc(S(=O)(=O)N3CCCCC3)s2)cc1	x	44*	3	7	-24
C[C@H](CO)N1C[C@H](C)[C@@H](CN(C)C(=O)CN(C)C)Oc2ncc(-c3ccc(F)cc3)cc2C1=O	1	-2	x	5	x
Cc1[nH]n(-c2ccccc2)c(=O)c1/C=N/NC(=O)c1cccc([N+](=O)[O-])c1	31*	x	-2	x	-3
Cc1ccccc1-c1ccc([C@@H]2[C@H](CO)N3CCCCN(C(=O)Nc4ccc(F)cc4)C[C@@H]23)cc1	5	0	x	17*	x
O=C(Nc1ccccc1[N+](=O)[O-])c1cc(S(=O)(=O)Nc2ccccn2)ccc1Cl	x	-1	0	0	11
CC/C(=C\C1CCCCC1)C(NP(=O)(c1ccccc1)c1ccccc1)c1ccccc1 (stereo unspecified)	x	-2	x	22*	-6
O=c1[nH]c(=O)n(Cc2ccccc2)c2nc(-c3ccco3)cc(C(F)(F)F)c12	12	x	x	x	16
O=[N+]([O-])c1ccc(O)c(/C=N/NC2=NS(=O)(=O)c3ccccc32)c1	71*	-2	-5	2	2
CN(C)Cc1cn(CC[C@H]2CC[C@H](NS(=O)(=O)c3ccccc3)[C@H](CO)O2)nn1	-5	3	x	33*	x
O=C(CN1CC(=O)Oc2ccccc21)OCC(=O)c1ccc(F)cc1	63*	-5	3	-4	-8
O=C(C[C@H]1CC[C@@H](NC(=O)NC2CCCCC2)[C@@H](CO)O1)NCc1ccc(Cl)cc1	-2	0	x	-4	x
CCNC(=O)C[C@H]1C=C[C@H](NC(=O)NC2CCCCC2)[C@@H](CO)O1	-4	1	x	5	x
COc1ccc(/C=N/NC(=O)c2ccn[nH]2)cc1Cn1nc(C)c([N+](=O)[O-])c1C	x	-3	-1	0	x
Cc1ccc(C(=O)N/C(=C\c2ccc(-c3ccccc3[N+](=O)[O-])o2)C(=O)NCCN(C)C)cc1	22*	3	8	-3	24
C[C@@H]1CCCCO[C@@H](CN(C)S(=O)(=O)c2cn(C)cn2)[C@H](C)CN([C@@H](C)CO)C(=O)c2cc(N(C)C)ccc2O1	9	0	x	-2	x
NC(=O)c1ccc(Nc2nnc(-c3ccc(O)cc3)c3ccccc23)cc1	22	-2	3	-4	-9
CC(C)(C)c1nn(-c2ccccc2)c2[nH]c(=O)c(C=O)cc12	-1	0	-2	-3	120*
C[C@@H]1CN([C@H](C)CO)C(=O)Cc2cc(NS(=O)(=O)c3ccc(F)cc3)ccc2O[C@H]1CN(C)CC1CCCCC1	9	2	x	23*	x
SMILES	ARNT TACC3 PPI	Casp6 inh	NSD2 inh	SIRT5 inh	PfHsp90 set2
C[C@@H]1CN([C@H](C)CO)C(=O)c2cc(-c3cncnc3)cnc2O[C@H]1CN(C)C(=O)c1ccccc1F	+	2	x	-2	x
COc1ccc2c3c(n(C)c2c1)[C@@H](CO)N(C(=O)C1CC1)CC31CN(C(=O)Nc2cccc(F)c2)C1	x	1	x	3	x
C[C@H](CO)N1C[C@H](C)[C@H](CN(C)S(=O)(=O)c2ccc(Cl)cc2)Oc2ccc(NC(=O)Nc3ccc(F)cc3)cc2C1=O	11	-1	x	15*	x
CC(C1SC(=S)NC1=O)C1SC(=S)NC1=O (stereo unspecified)	x	68*	31	12	x
Cc1ccc(S(=O)(=O)N(C)C[C@H]2Oc3cc(C#Cc4ccncc4)ccc3S(=O)(=O)N([C@@H](C)CO)C[C@@H]2C)cc1	2	0	x	10	x
O=C(N/N=C/c1cccc2ccccc12)c1cccs1	10	2	1	18*	15
CCCC#Cc1ccc2c(c1)O[C@@H](CN(C)C(=O)C1CC1)[C@H](C)CN([C@H](C)CO)S2(=O)=O	-14	1	x	-1	x
COc1ccc(/C=C/C(=O)NC(=S)NNC(=O)c2cccnc2)cc1	x	x	-6	x	38
O=[N+]([O-])C(=C1Nc2ccccc2N1)/C(Cl)=C(/Cl)Br	61*	x	0	x	4
C[C@@H]1CCCCO[C@@H](CN(C)C(=O)c2ccccc2)[C@H](C)CN([C@H](C)CO)C(=O)c2cc(NC(=O)Nc3ccc(C(F)(F)F)cc3)ccc2O1	7	-2	x	-4	x
O=C(COC(=O)c1cccs1)Nc1nnc(-c2ccccc2)o1	61*	6	-4	-2	-6
COc1ccc(-c2[nH]ncc2CN(CCO)CC23CC4CC(CC(C4)C2)C3)c(OC)c1	4	-6	5	24*	x
CCS(=O)(=O)Nc1ccc2c(c1)C(=O)N(C)C[C@H](OC)[C@H](C)CN(C(=O)C1CCC1)[C@H](C)CO2	-3	0	x	-4	x
C[C@@H]1CN([C@@H](C)CO)S(=O)(=O)c2ccc(-c3cccc(C#N)c3)cc2O[C@@H]1CN(C)CC1CC1	36	-3	x	2	x
CCOC(=O)Cn1cc(C#N)c2cccc(CC)c21	7	-1	-1	24*	-9
COc1ccccc1C(=O)Nc1ccc2c(c1)C(=O)N(C)[C@H]1CC[C@H](CC(=O)Nc3cccc(C(C)C)c3)O[C@@H]1CO2	-2	-3	x	19*	x
CCN(Cc1ccccc1)S(=O)(=O)CCNC(=O)c1ccc(OC)cc1	-1	1	0	35*	x
CC(C)NC(=O)N(C)C[C@H]1Oc2ccc(NC(=O)NC3CCCCC3)cc2CC(=O)N([C@H](C)CO)C[C@H]1C	-19	x	x	1	x
O=C1NC(c2ccc(Br)cc2)Nc2sc3c(c21)CCC3 (stereo unspecified)	6	x	4	x	-22
COc1cccc(-c2ccc3n(c2=O)C[C@H]2[C@H](CO)[C@@H](C(=O)N4CCOCC4)N[C@@H]32)c1	21	-2	x	-15	x
CCCCC(=O)N1C/C=C\[C@H](c2ccc(OC)cc2)N(Cc2ccc(F)cc2)C(=O)[C@@H]1C	8.3*	0	x	-3	x
O=C(COC(=O)c1ccc(Br)o1)Nc1ncc(Cl)cc1Cl	-2	11	2	-1	5
Cc1cccc(N=Nc2ccc(O)c3ncccc23)c1	22	x	7	x	101*
